Where two headings read alike, the source gives them in different places.
Key:
FYN = conditions: concentration: 1 μM, replicates: in singlicate; n = 1
GAK = conditions: concentration: 1 μM, replicates: in singlicate; n = 1
GCN2(Kin.Dom.2,S808G) = test system: T1, GCN2(Kin.Dom.2,S808G); conditions: concentration: 1 μM, replicates: in singlicate; n = 1
T1 construct: gene EIF2AK4

GRK1 = conditions: concentration: 1 μM, replicates: in singlicate; n = 1
GRK2 = test system: T2, GRK2; conditions: concentration: 1 μM, replicates: in singlicate; n = 1
T2 construct: gene ADRBK1

GRK3 = test system: T3, GRK3; conditions: concentration: 1 μM, replicates: in singlicate; n = 1
T3 construct: gene ADRBK2

GRK4 = conditions: concentration: 1 μM, replicates: in singlicate; n = 1
GRK7 = conditions: concentration: 1 μM, replicates: in singlicate; n = 1
GSK3A = conditions: concentration: 1 μM, replicates: in singlicate; n = 1
GSK3B = conditions: n = 1
[1] = concentration: 1 μM, replicates: in singlicate
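Further: KINOMEscan kinase panel screen.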

Structure (SMILES) | %Inh (FYN) [%] | %Inh (GAK) [%] | %Inh (GCN2(Kin.Dom.2,S808G)) [%] | %Inh (GRK1) [%] | %Inh (GRK2) [%] | %Inh (GRK3) [%] | %Inh (GRK4) [%] | %Inh (GRK7) [%] | %Inh (GSK3A) [%] | %Inh (GSK3B; [1]) [%] | %Inh (GSK3B; 1 µM) [%]
N#CC1(c2cccc(C(=O)Nc3cccc(Oc4ccc5nc(NC(=O)C6CC6)sc5n4)c3)c2)CC1 | 92 | 0 | 0 | 12 | 0 | 0 | 0 | 0 | 24 | 0 | 
COc1cccc(-c2nc(-c3ccccc3)[nH]c2-c2ccncc2)c1 [SB-610250] | 24 | 72 | 1 | 0 | 0 | 49 | 0 | 0 | 0 | 19 | 
N#Cc1cnc2cc(-c3cnc(CNCCN4CCOCC4)s3)ccc2c1Nc1ccc(Oc2ccccc2)cc1 [GW664114] | 93.2 | 43 | 100 | 0 | 0 | 27 | 0 | 0 | 6 | 10 | 
COc1cccc(C2=C(Nc3cccc(O)c3)C(=O)NC2=O)c1 [SB-390771] | 0 | 0 | 0 | 4 | 0 | 31 | 0 | 100 | 0 |  | 13
Cc1nn2c(=O)cc(N3CCO[C@H](C)C3)nc2n1Cc1cccc(Cl)c1Cl [GSK2373693] | 7 | 8 | 0 | 11 | 0 | 17 | 3 | 0 | 0 | 69 | 
Cc1ccccc1CC(=O)N1CCc2cc(-c3cn(C)c4ncnc(N)c34)ccc21 [GSK2603346] | 32 | 32 | 65 | 9 | 3 | 0 | 0 | 0 | 1 | 2 | 
CN(c1ccc(NC(=O)Nc2cccc(Cl)c2)cc1)c1ccnc(N)n1.Cl [GW830707] | 10 | 10 | 0 | 0 | 0 | 1 | 0 | 1 | 17 | 1 | 
CCn1cnc2c(NCc3ccccc3)ncnc21 [SKF-96418] | 0 | 0 | 0 | 39 | 0 | 0 | 6 | 0 | 0 | 35 | 
COC(=O)Nc1nc2cc(Oc3ccc(NC(=O)Nc4cccc(SC)c4)cc3)ccc2[nH]1.Cl [GW697999] | 19 | 21 | 9 | 0 | 0 | 57 | 0 | 0 | 0 | 0 | 
O=C(O)C(F)(F)F.O=c1[nH]ccc2nc(N[C@@H]3CCNC3)nc(Nc3cc(Cl)cc(Cl)c3)c12 [GSK2188764] | 52 | 74 | 69 | 92 | 47 | 32 | 86 | 70 | 49 | 19 | 
Cc1ccc(NC(=O)c2ccc(Cl)c(Cl)c2)cc1-c1ccc(C(=O)Nc2ccncc2)cc1 [GSK1398460] | 31 | 45 | 8 | 0 | 0 | 24 | 4 | 0 | 6 | 15 | 
Cc1ccc(NC(=O)c2cccc(N3CCCCC3)c2)cc1-c1ccc(C(=O)NCC2CC2)cc1 [GSK1917008] | 15 | 11 | 15 | 3 | 6 | 27 | 10 | 0 | 27 | 10 | 
Nc1ncc(-c2cn[nH]c2)c2scc(-c3ccc4c(c3)CCN4C(=O)Cc3ccccc3)c12 [GSK2593067] | 65 | 32 | 97.8 | 10 | 0 | 0 | 0 | 0 | 2 | 11 | 
Cc1ccc(NC(=O)c2ccnc(N3CCCCC3)c2)cc1-c1ccc(C(=O)NCC2CC2)cc1 [GW775610] | 2 | 0 | 14 | 8 | 16 | 14 | 19 | 0 | 0 | 0 | 
Cn1cc(-c2cnc(N)c3c(-c4ccc5c(c4)CCN5C(=O)Cc4ccccc4)csc23)cn1 [GSK2593074] | 25 | 11 | 91.2 | 0 | 0 | 0 | 7 | 6 | 5 | 0 | 
Fc1cc(Cl)ccc1Nc1ccnc2cc(-c3ccc(CN4CCSCC4)o3)ccc12 [GW560106] | 90.5 | 84 | 0 | 0 | 0 | 32 | 3 | 0 | 22 | 0 | 

From paper PMC5540273 (PLoS ONE, 2017)
